An excerpt weighted towards active compounds, which were near 4% of everything screened.
GDH-TPI counter-1 – GDH-TPI coupled enzyme inhibition counter-screen. inhibition, % at 4.8 µM. 360,000 compounds, 1.2% hits. GDH-TPI coupled enzyme counterscreen, NADH absorbance;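 also: 0% = DMSO wells and 100% = wells lacking the enzyme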
Mtb bLac sens – beta-lactam sensitization of Mtb H37Rv | M. tuberculosis H37Rv growth with meropenem, percent inhibition | AID 434955 | inhibition, % at 25 µM | 330,000 compounds, 0.27% hits; call rule not given here;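 also: growth measured after seven days incubation then overnight dye step; 0% = bacteria only wells and 100% = bacteria with antibiotic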
Mtb FBA inh – Mtb fructose-bisphosphate aldolase inhibition; purified M. tuberculosis FBA, fluorescence read-out; AID 588726; inhibition, % at 1 µM; 360,000 compounds, 2.3% hits; in the data active = inhibition above about 27%;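 also: 0% = vehicle and 100% = reference inhibitor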
Target sequence (P9WQA3 whole entry, looked up): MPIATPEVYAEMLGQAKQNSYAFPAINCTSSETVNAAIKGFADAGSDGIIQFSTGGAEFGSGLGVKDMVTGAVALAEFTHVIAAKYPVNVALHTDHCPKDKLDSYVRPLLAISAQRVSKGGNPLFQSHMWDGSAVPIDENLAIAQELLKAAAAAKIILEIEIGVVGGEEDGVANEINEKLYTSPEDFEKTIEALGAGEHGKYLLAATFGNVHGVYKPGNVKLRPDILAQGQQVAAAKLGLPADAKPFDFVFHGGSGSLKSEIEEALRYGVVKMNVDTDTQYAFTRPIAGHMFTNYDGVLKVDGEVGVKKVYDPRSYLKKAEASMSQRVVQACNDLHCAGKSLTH
MazF activator – activators of E. coli MazEF toxin-antitoxin RNase; P0AE70; FAM/BHQ RNA-DNA oligo cleavage fluorescence, 5 h; activation, % at 20 µM; 350,000 compounds, 0.32% hits; in the data active = activation above about 50%
Target sequence (P0AE70 whole entry, looked up): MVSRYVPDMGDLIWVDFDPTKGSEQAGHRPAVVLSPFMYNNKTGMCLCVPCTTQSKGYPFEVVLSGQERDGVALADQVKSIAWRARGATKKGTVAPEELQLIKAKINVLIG
CCHF vOTU inh – CCHFV vOTU protease inhibition; AID 651958; inhibition, % at 11.5 µM; 370,000 compounds, 0.55% hits; Pep-AMC fluorescence; also: 0% = vehicle wells with enzyme and 100% = no enzyme wells
Mtb FBA inh conf – confirmation of M. tuberculosis fructose-bisphosphate aldolase inhibitors. shares compounds with Mtb FBA inh. purified M. tuberculosis FBA, fluorescence read-out. inhibition, % at 1 µM. 5,600 compounds, 78% hits. AID 651616; in the data active = inhibition above about 27%;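 also: 0% = vehicle wells and 100% = reference inhibitor wells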
GDH-TPI counter-2 – inhibits GDH-TPI coupling enzymes, flagging Mtb FBA hits. 5,600 compounds, 81% hits. GDH-TPI coupled enzyme counterscreen, fluorescence. AID 652141. shares compounds with Mtb FBA inh. inhibition, % at 1 µM; in the data active = inhibition above about 10%
An asterisk follows results filed as active. Rule as the data show it, unless noted: active = inhibition above about 30%; inactive = the rest.

Screening Cc1cccc2c1-c1sc(C(=O)N3CCCCC3)cc1CO2 returned GDH-TPI counter-1 10.9, Mtb bLac sens inconclusive, Mtb FBA inh 42.2*, MazF activator 1.6, CCHF vOTU inh -28.1, Mtb FBA inh conf 10.9 and GDH-TPI counter-2 19.1*.
`O=S1(=O)CC2c3ccccc3CN2CN1Cc1ccc(F)cc1` (stereo not given) gave CCHF vOTU inh -0.9.
Screening O=C(NCc1ccccc1)N1CCN(Cc2nc3ccccc3c(=O)[nH]2)CC1 returned CCHF vOTU inh -5.3.
Screening COc1ccc(S[C@]2(C(=O)N3CCCC3)CC(=O)N(C(=O)Nc3ccc(C)c(Cl)c3)[C@@H]2c2ccc(OC)cc2)cc1 returned CCHF vOTU inh 3.2.
Clc1cccc(Oc2ncc(CN3CCOCC3)s2)c1 was read as GDH-TPI counter-1 3.9, Mtb bLac sens -3.5, Mtb FBA inh 2.3, MazF activator 2.9 and CCHF vOTU inh 0.4.
For O=C(CCNc1n[nH]c(=O)[nH]c1=O)N/N=C/c1ccc(Cl)cc1 the results were GDH-TPI counter-1 9.6, Mtb bLac sens -1.7, Mtb FBA inh 2.5, MazF activator -7.0 and CCHF vOTU inh 7.9.
`Cc1ccc(O)c(C=Nc2ccc3[nH]ncc3c2)c1` gave GDH-TPI counter-1 -3.7, Mtb bLac sens 2.0, Mtb FBA inh 42.1*, MazF activator -39.4, CCHF vOTU inh 2.5, Mtb FBA inh conf 118.4* and GDH-TPI counter-2 82.8*.
For COc1ccc(-c2ccc3c(c2)CN(C(=O)NC2CCCCC2)Cc2cnnn2-3)cc1 the results were Mtb FBA inh 86.4*, CCHF vOTU inh 7.2, Mtb FBA inh conf 52.3* and GDH-TPI counter-2 41.3*.
O=C1C[C@@H]2c3c(cccc3CN1Cc1ccc(Br)cc1)C[C@@H](O)[C@H]2O was read as GDH-TPI counter-1 11.2, Mtb FBA inh -0.6, MazF activator 0.9 and CCHF vOTU inh -8.5.
COC(=O)C1CCN(C(=O)COC(=O)c2oc3ccc(OC)cc3c2C)CC1 was read as GDH-TPI counter-1 1.7, Mtb bLac sens inconclusive, Mtb FBA inh 50.7*, MazF activator -1.9, CCHF vOTU inh -30.0, Mtb FBA inh conf 108.3* and GDH-TPI counter-2 103.2*.
For O=S(=O)(c1ccc(Br)cc1Cl)N1CCN(CCO)CC1 the results were GDH-TPI counter-1 0.0, Mtb bLac sens 2.0, Mtb FBA inh 1.6, MazF activator 0.6 and CCHF vOTU inh 0.7.
Screening COc1cc2[nH]c(-c3ccc(C)cc3)cc(=O)c2cc1OC returned GDH-TPI counter-1 25.1, Mtb bLac sens 13.0, Mtb FBA inh 58.2*, MazF activator 1.9, CCHF vOTU inh -21.9, Mtb FBA inh conf active and GDH-TPI counter-2 active.
For CC(C)c1nc2oc3c(=O)[nH]cnc3c2c2c1COC(C)(C)C2 the results were GDH-TPI counter-1 5.3, Mtb bLac sens 11.1, Mtb FBA inh 43.7*, MazF activator 2.3, CCHF vOTU inh -2.3, Mtb FBA inh conf 195.6* and GDH-TPI counter-2 181.5*.
COc1ccc(/C=C(\NC(=O)c2cccs2)C(=O)NC(C)(C)C)cc1OC was read as GDH-TPI counter-1 8.8, Mtb bLac sens -6.7, Mtb FBA inh -1.6, MazF activator 5.6 and CCHF vOTU inh 11.0.
Screening CCOc1c2ccc(C(=O)NCc3cc(C(F)(F)F)cc(C(F)(F)F)c3)cc2nn1C returned GDH-TPI counter-1 9.4, Mtb bLac sens 54.2, Mtb FBA inh 57.3*, MazF activator 5.3, CCHF vOTU inh -11.9, Mtb FBA inh conf 60.4* and GDH-TPI counter-2 43.9*.
`CN(c1ccccc1C(=O)O)S(=O)(=O)c1ccc2c3c(cccc13)C(=O)N2` gave GDH-TPI counter-1 0.6, Mtb bLac sens -14.6, Mtb FBA inh 3.9, MazF activator 0.0 and CCHF vOTU inh 15.0.
`O=c1[nH]c2cc3c(cc2cc1CN(Cc1cccs1)Cc1nnnn1Cc1ccco1)OCCO3` gave GDH-TPI counter-1 23.5, Mtb bLac sens -5.4, Mtb FBA inh 35.1*, MazF activator 1.1, CCHF vOTU inh 1.7, Mtb FBA inh conf 83.6* and GDH-TPI counter-2 77.6*.
`CS(=O)(=O)Nc1ccc(-c2cncc3nccn23)cc1` gave GDH-TPI counter-1 35.0*, Mtb FBA inh 63.4*, CCHF vOTU inh -30.4, Mtb FBA inh conf 65.4* and GDH-TPI counter-2 55.6*.
CC(C)CNC(=O)OCc1cn(Cc2cc(F)cc(F)c2)nn1 was read as CCHF vOTU inh -3.9.
For CCN(CC)CCNC(=O)Cc1c(C(=O)O)n(CC)c2ccccc12 the results were GDH-TPI counter-1 0.7, Mtb bLac sens -0.9, Mtb FBA inh 2.3, MazF activator 1.0 and CCHF vOTU inh -11.8.
Cc1ccc(-c2cc3nc(-c4ccccc4)cc(N)n3n2)cc1 was read as GDH-TPI counter-1 25.7, Mtb bLac sens -8.5, Mtb FBA inh 29.4*, MazF activator 6.6, CCHF vOTU inh -2.4, Mtb FBA inh conf 2.6 and GDH-TPI counter-2 1.0.
Screening CCCCCCN1CCS(=O)(=O)N(Cc2ccc(C)cc2)C(C(=O)OC)C1 (stereo not given) returned CCHF vOTU inh 13.9.
For CC(C)C(=O)N1CCC(Oc2cccnc2)CC1 the results were CCHF vOTU inh -0.7.
Screening CC(C)(C)NC(=O)CSc1nc(-c2ccccc2)c(-c2ccccc2)[nH]1 returned GDH-TPI counter-1 7.8, Mtb bLac sens inconclusive, Mtb FBA inh 6.9, MazF activator -5.9 and CCHF vOTU inh 4.8.
For CN1c2ccsc2C(O)=C(C(=S)Nc2ccccc2)S1(=O)=O the results were GDH-TPI counter-1 30.4, Mtb bLac sens 1.3, Mtb FBA inh -0.1, MazF activator -4.9 and CCHF vOTU inh 13.5.
COc1cc2ccccc2cc1C(=O)Nc1ccc(C)cn1 was read as GDH-TPI counter-1 6.2, Mtb bLac sens 26.2, Mtb FBA inh 2.8, MazF activator -6.9 and CCHF vOTU inh 14.9.
Cc1c(CCC(=O)NCC(=O)NCC(=O)O)c(=O)oc2cc3oc4c(c3cc12)CCCC4 was read as GDH-TPI counter-1 20.7, Mtb bLac sens -3.1, Mtb FBA inh 35.3*, MazF activator -6.7, CCHF vOTU inh -28.5, Mtb FBA inh conf -3.2 and GDH-TPI counter-2 -3.5.
`CN(C)c1ccc(C2C=C(c3ccc(Cl)cc3OC(F)F)Nc3ncnn32)cc1` (stereo not given) gave GDH-TPI counter-1 4.0, Mtb bLac sens 78.8, Mtb FBA inh 0.7, MazF activator -68.9 and CCHF vOTU inh -5.4.
Screening Nc1cc(Cl)ccc1C(=O)OCC(=O)N1CCCCCC1 returned GDH-TPI counter-1 8.2, Mtb bLac sens 4.7, Mtb FBA inh 60.4*, MazF activator -1.3, CCHF vOTU inh -54.6, Mtb FBA inh conf -7.4 and GDH-TPI counter-2 -7.8.

Assay outcomes as filed in PubChem.
